Measurements reported in the supplement of paper PMC8728848.
This is one part of a sample in which the strongest signals are shown more often than they occur.

Legend:
Assay in all cases: glycan array binding signal (z-score within array); higher = stronger binding
Settings in all cases: glycan notation: IUPAC condensed, linker removed
[1] = target: Fuc(a1-2)Gal(b1-3)GalNAc(a1-3)[Fuc(a1-2)]Gal(b1-4)Glc
Procedure, shortened: (§1)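 Glycan array data were curated from 3228 arrays in the Consortium for Functional Glycomics database and kept only where the protein sequence was available. Glycan names were converted to IUPAC-condensed notation, and columns mapping to the same glycan were averaged. The binding signal is a within-array Z-score, averaged across arrays of the same protein sequence at different concentrations or buffers and across linkers. Negative Z-scores can be read as non-binding.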

[2] = target: Fuc(a1-2)Gal(b1-3)GalNAc(b1-3)Gal
Procedure, shortened: as §1

[3] = target: Fuc(a1-2)Gal(b1-4)[Fuc(a1-3)]GlcNAc(b1-3)GalNAc
Procedure, shortened: as §1

[4] = target: Fuc(a1-2)[Gal(a1-3)]Gal(b1-3)GlcNAc
Procedure, shortened: as §1

[5] = target: Fuc(a1-2)[Gal(a1-3)]Gal(b1-4)GlcNAc(b1-2)Man
Procedure, shortened: as §1

[6] = target: Fuc(a1-2)[GalNAc(a1-3)]Gal(b1-3)GlcNAc(b1-6)GalNAc
Procedure, shortened: as §1

[7] = target: Fuc(a1-3)[Gal(b1-4)]GlcNAc
Procedure, shortened: as §1

[8] = target: Fuc(a1-3)[GalNAc(b1-4)]GlcNAc
Procedure, shortened: as §1

[9] = target: Gal(b1-3)GlcNAc(b1-3)Gal(b1-4)GlcNAc(b1-2)Man(a1-3)[Gal(b1-3)GlcNAc(b1-3)Gal(b1-4)GlcNAc(b1-2)Man(a1-6)]Man(b1-4)GlcNAc(b1-4)GlcNAc
Procedure, shortened: as §1

Gal(b1-4)GlcNAc = target: Gal(b1-4)GlcNAc
Procedure, shortened: as §1

[10] = target: Gal(b1-4)GlcNAc(b1-2)Man(a1-3)[Gal(b1-4)GlcNAc(b1-2)Man(a1-6)]Man(b1-4)GlcNAc(b1-4)[Fuc(a1-6)]GlcNAc
Procedure, shortened: as §1

[11] = target: Gal(b1-4)GlcNAc(b1-2)[Gal(b1-4)GlcNAc(b1-6)]Man(a1-6)[Gal(b1-4)GlcNAc(b1-2)Man(a1-3)]Man(b1-4)GlcNAc(b1-4)[Fuc(a1-6)]GlcNAc
Procedure, shortened: as §1

[12] = target: Gal(b1-4)GlcNAc(b1-3)Gal(b1-4)GlcNAc(b1-2)[Gal(b1-4)GlcNAc(b1-3)Gal(b1-4)GlcNAc(b1-6)]Man(a1-6)[Gal(b1-4)GlcNAc(b1-3)Gal(b1-4)GlcNAc(b1-2)Man(a1-3)]Man(b1-4)GlcNAc(b1-4)GlcNAc
Procedure, shortened: as §1

[13] = target: Gal(b1-4)GlcNAc(b1-3)Gal(b1-4)GlcNAc(b1-3)Gal(b1-4)GlcNAc(b1-3)Gal(b1-4)GlcNAc(b1-3)Gal(b1-4)GlcNAc(b1-2)Man(a1-3)[Gal(b1-4)GlcNAc(b1-3)Gal(b1-4)GlcNAc(b1-3)Gal(b1-4)GlcNAc(b1-3)Gal(b1-4)GlcNAc(b1-3)Gal(b1-4)GlcNAc(b1-2)Man(a1-6)]Man(b1-4)GlcNAc(b1-4)GlcNAc
Procedure, shortened: as §1

[14] = target: Gal(b1-4)GlcNAc(b1-3)Gal(b1-4)GlcNAc(b1-3)Gal(b1-4)GlcNAc(b1-3)Gal(b1-4)GlcNAc(b1-3)Gal(b1-4)GlcNAc(b1-2)[Gal(b1-4)GlcNAc(b1-3)Gal(b1-4)GlcNAc(b1-3)Gal(b1-4)GlcNAc(b1-3)Gal(b1-4)GlcNAc(b1-3)Gal(b1-4)GlcNAc(b1-6)]Man(a1-6)[Gal(b1-4)GlcNAc(b1-3)Gal(b1-4)GlcNAc(b1-3)Gal(b1-4)GlcNAc(b1-3)Gal(b1-4)GlcNAc(b1-3)Gal(b1-4)GlcNAc(b1-2)Man(a1-3)]Man(b1-4)GlcNAc(b1-4)[Fuc(a1-6)]GlcNAc
Procedure, shortened: as §1

[15] = target: Gal3S(b1-3)[Fuc(a1-4)]GlcNAc
Procedure, shortened: as §1

Gal6S(b1-4)Glc6S = target: Gal6S(b1-4)Glc6S
Procedure, shortened: as §1

[16] = target: GalNAc(b1-3)Gal(a1-4)Gal(b1-4)GlcNAc
Procedure, shortened: as §1

[17] = target: Glc(a1-4)Glc(a1-4)Glc(a1-4)Glc
Procedure, shortened: as §1

[18] = target: GlcNAc(a1-4)Gal(b1-4)GlcNAc
Procedure, shortened: as §1

[19] = target: GlcNAc(b1-2)[GlcNAc(b1-6)]Man(a1-6)[GlcNAc(b1-2)Man(a1-3)]Man(b1-4)GlcNAc(b1-4)[Fuc(a1-6)]GlcNAc
Procedure, shortened: as §1

[20] = target: GlcNAc(b1-3)Gal(b1-4)GlcNAc(b1-3)Gal(b1-4)GlcNAc(b1-2)Man(a1-3)[GlcNAc(b1-3)Gal(b1-4)GlcNAc(b1-3)Gal(b1-4)GlcNAc(b1-2)Man(a1-6)]Man(b1-4)GlcNAc(b1-4)GlcNAc
Procedure, shortened: as §1

B1: MUB40 (Lactobacillus reuteri) (peptide)
chain: CTAEGIKKFEGDGYELFKDNFPAGEKFDNDDTNDQFYTVIF
**Q.** For B1, which “glycan array binding signal (z-score)” value [1] is on record?
**A.** The value was -0.41.

**Q.** What about the “glycan array binding signal (z-score)” value [2] of the same binder?
**A.** The value was -0.251.

**Q.** What about the “glycan array binding signal (z-score)” value [3] of the same binder?
**A.** The value was 3.56.

**Q.** And the “glycan array binding signal (z-score)” value [4]?
**A.** Its value is -0.002.

**Q.** And the “glycan array binding signal (z-score)” value [5]?
**A.** Its value is 2.44.

**Q.** And the “glycan array binding signal (z-score)” value [6]?
**A.** Its value is -0.425.

**Q.** What about the “glycan array binding signal (z-score)” value [7] of the same binder?
**A.** The value was 0.464.

**Q.** And the “glycan array binding signal (z-score)” value [8]?
**A.** The value was -0.365.

**Q.** What about the “glycan array binding signal (z-score)” value [9] of the same binder?
**A.** The value was 4.29.

**Q.** And the “glycan array binding signal (z-score)” value (Gal(b1-4)GlcNAc)?
**A.** Its value is -0.134.

**Q.** What about the “glycan array binding signal (z-score)” value [10] of the same binder?
**A.** The value was -0.425.

**Q.** What about the “glycan array binding signal (z-score)” value [11] of the same binder?
**A.** The value was 0.328.

**Q.** What about the “glycan array binding signal (z-score)” value [12] of the same binder?
**A.** Its value is -0.339.

**Q.** What about the “glycan array binding signal (z-score)” value [13] of the same binder?
**A.** Its value is 3.44.

**Q.** And the “glycan array binding signal (z-score)” value [14]?
**A.** The value was 2.67.

**Q.** And the “glycan array binding signal (z-score)” value [15]?
**A.** Its value is 0.295.

**Q.** What about the “glycan array binding signal (z-score)” value (Gal6S(b1-4)Glc6S) of the same binder?
**A.** The value was -0.817.

**Q.** What about the “glycan array binding signal (z-score)” value [16] of the same binder?
**A.** Its value is -0.189.

**Q.** And the “glycan array binding signal (z-score)” value [17]?
**A.** Its value is -0.331.

**Q.** What about the “glycan array binding signal (z-score)” value [18] of the same binder?
**A.** The value was -0.247.

**Q.** What about the “glycan array binding signal (z-score)” value [19] of the same binder?
**A.** The value was 0.341.

**Q.** What about the “glycan array binding signal (z-score)” value [20] of the same binder?
**A.** The value was 1.03.
